Records with an inconclusive call do not appear. Values without a mark were called inactive. The source made the active and inactive calls. Calls follow the shape of the dose curve; as a rule, active = well fitted inhibition curve with a large enough effect; inconclusive = small, poorly fitted or top-dose-only effect; inactive = flat fitted curve, though single readings scatter.

The target in test [1] is Calcium and integrin-binding protein 1 (Homo sapiens) (UniProt Q99828). In words: Primary qHTS for Identification of Calcium Integrin Binding Protein 1 (CIB1) Competitor (AID 1508620).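 Also: GST tagged CIB1 binding a fluorescein labelled alphaIIb integrin peptide tracer; top concentration of the series differs between compounds.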 The procedure, abridged:
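Fluorescence polarization competition: GST-tagged CIB1 (1 uM final) preincubated with compound 15 min at room temperature, then FITC-labelled alphaIIb peptide (100 nM final) added. After 15 min at room temperature, polarization read at Ex 480/Em 540.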
In general terms: In qHTS, concentration-response curves come from the screen itself.

Test [2] in a line: Primary qHTS for inhibitors of nuclear receptor binding SET domain protein 2 (NSD2) in an isogenic RCH-ACV NSD2 p.E1099K mutant (9B) (AID 1645876). Also: nearly all actives have a fitted effect of over 70% in size. Also: potency is read from the fitted curve at half-maximal effect.
% is scaled to controls: 0 for no effect and ±100 for the full control effect.

Calcium and integrin-binding protein 1 (Homo sapiens), sequence (Q99828 whole entry, looked up): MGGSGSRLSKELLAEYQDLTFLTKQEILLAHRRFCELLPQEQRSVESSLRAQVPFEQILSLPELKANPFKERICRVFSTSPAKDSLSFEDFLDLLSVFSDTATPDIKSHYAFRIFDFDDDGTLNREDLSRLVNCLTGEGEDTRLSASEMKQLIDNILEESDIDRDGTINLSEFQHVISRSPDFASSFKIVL

With `COC(=O)[C@@]12C(=O)C(C)C(=O)[C@]1(C)C(C)=C[C@H]1[C@]3(C=O)CC[C@H](OC(C)=O)C(C)(C)[C@H]3CC[C@@]12C` (stereo not given in full), the Potency result in test [1] and in test [2] was “inactive” in each case.

Take `COC1CC(OC2CCC3(C)C(CCC4C3CCC3(C)C(C5=CC(=O)OC5)C(OC(C)=O)CC43O)C2)OC(C)C1OC1OC(CO)C(O)C(O)C1O` (stereo not given): the Potency entry in test [1] is “inactive”. In addition, the Potency in test [2] was 483 nM (active).

In the case of `CC(CCc1ccc(O)cc1)O[C@@H]1O[C@H](CO[C@H]2OC[C@](O)(CO)[C@H]2O)[C@@H](O)[C@H](O)[C@H]1O` (stereo not given in full), the Potency entry in test [1] and in test [2] was “inactive” throughout.

`C/C=C(\C)C(=O)O[C@H]1[C@H](OC(C)=O)[C@]2(CO)[C@H](O)[C@H](O)[C@]3(C)C(=CCC4[C@@]5(C)CC[C@H](O[C@@H]6O[C@H](C(=O)O)[C@@H](O)[C@H](O[C@@H]7OC[C@H](O)[C@H](O[C@@H]8OC[C@H](O)[C@H](O)[C@H]8O)[C@H]7O)[C@H]6O[C@@H]6O[C@H](CO)[C@@H](O)[C@H](O)[C@H]6O)C(C)(C)C5CC[C@]43C)[C@@H]2CC1(C)C` (stereo not given in full): the activity change, negative = inhibition in test [1] is 1% [at 12.4 µM]. The activity change, negative = viability loss in test [2] is -4.86% [at 9.23 µM].

`O=C(O)c1ccnc2cc(C(OCCN3CCCCC3)c3ccccc3Cl)[nH]c12` (stereo not given): the Potency result in test [1] and in test [2] was “inactive” in each case.

As to `CC(=O)O[C@H]1C[C@@H](OC(C)=O)C(C)(C)C2C[C@@H](O)[C@]3(C)C(CC[C@@]4(C)[C@H](C5=CC(=O)OC5O)C[C@H]5O[C@]543)[C@]21C` (stereo not given in full), the Potency entry in test [1] and in test [2] was “inactive” each time.

Take `CN1C(=O)N(c2ccc(C#N)c(C(F)(F)F)c2)C(=O)[C@]1(CO)c1ccccc1`: the Potency entry in test [1] and in test [2] was “inactive” each time.

Turning to `CN1CCCC1CCOC(c1cc2nccc(C(=O)O)c2[nH]1)c1ccccc1Cl` (stereo not given), the Potency entry in test [1] and in test [2] was “inactive” in each case.

As to `C[C@H]1C(=O)O[C@H]2[C@H](O)[C@]34C5OC(=O)[C@]3(O[C@@H]3OC(=O)[C@H](O)C34[C@H](C(C)(C)C)[C@H]5O)C12O` (stereo not given in full), the Potency result in test [1] and in test [2] was “inactive” throughout.

As to `COC1C(O)C(C)OC(OC2C(CO)O[C@@H](O[C@@H]3CC4CCC5C(CC[C@]6(C)[C@@H](C7=CC(=O)OC7)CC[C@]56O)[C@@]4(C)[C@H](O)C3)C(O)C2O)C1O` (stereo not given in full), the Potency result in test [1] is “inactive”. The Potency in test [2] is 430 nM (active).

Regarding `CN1[C@H]2C[C@H](OC(=O)[C@H](CO)c3ccccc3)C[C@@H]1[C@@H](O)C2`, the Potency entry in test [1] and in test [2] was “inactive” throughout.

Turning to `COCC1OC(=O)c2coc3c2C1(C)C1=C(C3=O)C2CCC(=O)C2(C)CC1O` (stereo not given), the Potency result in test [1] and in test [2] was “inactive” each time.

For the compound `C[C@@]1(C(=O)O)CC[C@]2(C)CC[C@]3(C)C4=CC(=O)c5cc(O)c(O)cc5[C@]4(C)CC[C@@]3(C)[C@@H]2C1`, the Potency result in test [1] and in test [2] was “inactive” each time.

On to `N#C[C@@H](O[C@@H]1O[C@H](CO[C@@H]2O[C@H](CO)[C@@H](O)[C@H](O)[C@H]2O)[C@@H](O)[C@H](O)[C@H]1O)c1ccccc1`, for which the Potency entry in test [1] and in test [2] was “inactive” in each case.

For `CCC1NC(=O)C2C(Cl)C(Cl)CN2C(=O)C(C(C)O)NC(=O)CC(c2ccccc2)NC(=O)C(CO)NC1=O` (stereo not given), the Potency entry in test [1] and in test [2] was “inactive” each time.

Consider `CN[C@H]1[C@H](O)[C@H](O[C@@H]2[C@@H](O)[C@H](O[C@H]3O[C@H]([C@H](C)O)[C@@H](O)[C@H](O)[C@H]3N)[C@@H](N)C[C@H]2N)OC[C@@]1(C)O`, for which the Potency result in test [1] and in test [2] was “inactive” each time.

As to `CN1C(=O)c2ccccc2NC(=O)C1Cc1ccccc1` (stereo not given), the Potency result in test [1] and in test [2] was “inactive” in each case.

Turning to `C=C1[C@@H]2CC[C@@]3(C)[C@H](c4ccoc4)OC(=O)C[C@]13O[C@H]1CC(=O)C(C)(C)[C@H](C(OC(C)=O)C(=O)OC)[C@]12C` (stereo not given in full), the Potency result in test [1] and in test [2] was “inactive” each time.

On to `CC(=O)OC1CC(O)C(C)(C)C2CC(OC(C)=O)C3(C)C(CCC4(C)C(c5ccoc5)C(=O)C5OC543)C12C` (stereo not given), for which the Potency result in test [1] and in test [2] was “inactive” throughout.

As to `CC(=O)OC12C(O)C(C)C3(O)C4C=C(C)C(=O)C4CC(CO)=CC3C1C2(C)C` (stereo not given), the Potency entry in test [1] and in test [2] was “inactive” in each case.

With `CC(=O)OC1CC(O)C2(C)C(CC(OC(C)=O)C3(C)C2CCC2(C)C(c4ccoc4)C(=O)C4OC423)C1(C)C` (stereo not given), the Potency entry in test [1] and in test [2] was “inactive” throughout.

`CCC(C)(C#N)O[C@@H]1O[C@H](CO)[C@@H](O)[C@H](O)[C@H]1O` (stereo not given in full): the Potency result in test [1] and in test [2] was “inactive” each time.

`CN1C(=O)c2ccccc2NC(=O)[C@]12O[C@@H]2c1ccccc1`: the Potency result in test [1] and in test [2] was “inactive” throughout.

On to `N#CC(OC1OC(COC2OC(CO)C(O)C(O)C2O)C(O)C(O)C1O)c1ccccc1` (stereo not given), for which the Potency entry in test [1] and in test [2] was “inactive” throughout.

For `C/C=C(\C)C(=O)OC1C(C)OC(OC2C(C)OC(OC3CCC4(C)C(=CCC5C4CCC4(C)C(C(C)OC6OC(COC7OC(CO)C(O)C(O)C7O)C(O)C(O)C6O)CCC54O)C3)CC2OC)C(O)C1OC` (stereo not given), in test [1], the Potency entry was “inactive”. For the same compound, the activity change, negative = viability loss in test [2] was -3.12% [at 9.23 µM].

For the origin of these results see PubChem BioAssay (NCATS).
